A selection: hits, their analogues and other compounds. The true share with any hit is near 7.9%.
KB-3-1 cytotox: kills parental KB-3-1 adenocarcinoma cells; KB-3-1 viability, CellTiter-Glo ATP luminescence, 72 h; Potency, µM (doses to about 46.1 µM), most hits filed as cytotoxic; 1.4% of 400,000 active; also: % is scaled to controls: 0 for no effect and ±100 for the full control effect; nearly all actives have a fitted effect of over 60% in size
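72 h, 37 °C compound treatment of KB-3-1 parental cells; CellTiter-Glo added, 10 min, luminescence read. Data corrected against DMSO-only plates and normalized before curve fitting.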
HT1080 IDH1KD tx: HT-1080 IDH1 knockdown cell toxicity (counter line); Potency, µM (titrated, usually from 46.1 µM), inactives show top-dose activity, negative = toxicity, most hits filed as cytotoxic; 2% of 360,000 active; HT-1080 IDH1 knockdown viability, ATP luminescence, 48 h;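 also: 0% = DMSO wells and -100% = cell-free medium wells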
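Viability of IDH1-knockdown HT-1080 fibrosarcoma cells was assessed by CellTiter-Glo after 48 h at 37 °C with titrated compound; concentration-effect curves were classified by fit quality and response size.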
SW480 rerep: inducers of DNA re-replication in SW480 colon cancer cells; SW480 DNA re-replication, Hoechst DNA content imaging, 48 h; Potency, µM (top dose mostly 46.1 µM), without a hit: at the top dose re-replication activation, actives largely listed as activators; 1.8% of 340,000 active; AID 624297; also: % of control where 0% means no effect; nearly all actives have a fitted effect of over 55% in size
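Readout is total intensity of Hoechst-stained nuclei, excited at 405 nm and collected at 500-530 nm. Compound treatment lasted 48 hr at 37 C in 5% CO2 before staining.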
MCF10A rereplic: DNA re-replication induction in MCF 10a cells | MCF 10A DNA re-replication, Hoechst nuclear intensity, 48 h | Potency, µM (top dose mostly 46.1 µM), inactives show at the highest dose activity, positive = re-replication, most hits filed as activators | 2.9% of 350,000 active | AID 624296; also: % of control where 0% means no effect; nearly all actives have a fitted effect of over 50% in size
HT1080NT lethal: kills 2HG-producing HT-1080-NT fibrosarcoma cells; HT-1080-NT fibrosarcoma viability, CellTiter-Glo ATP luminescence, 48 h; Potency, µM (top dose mostly 46.1 µM), for the others: at the highest dose activity, negative = less viability, usual class: cytotoxic; 1.6% of 360,000 active;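 also: NT is the 2HG producing partner of a matched IDH1 knockdown line; 0% = DMSO-treated cells and -100% = media-only wells without cells; nearly all actives have a fitted effect of over 55% in size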
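750 cells/well, RPMI + 5% FBS; 2 h settle, compound pin-transfer, 48 h at 37 degrees C. CellTiter-Glo 10 min RT, luminescence. Normalized to DMSO and media-only wells.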
KB-V1 MDR tox: KB-V1 MDR subline cytotoxicity. 3.4% of 400,000 active. Potency, µM (doses to about 46.1 µM), actives largely listed as cytotoxic. AID 1347076. KB-V1 MDR cells viability, CellTiter-Glo, 72 h; also: % is scaled to controls: 0 for no effect and ±100 for the full control effect; nearly all actives have a fitted effect of over 60% in size
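KB-V1 MDR subline cells in DMEM (phenol-red free, 10% FBS) exposed to compounds in qHTS concentration series for 72 h at 37 degrees C. Viability read by CellTiter-Glo luminescence; concentration-effect curves fitted after normalization and correction.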
* hit, by the source's call; i = inactive; ? = inconclusive; / = no result shown; [ ] = another dose, or the depositor's remark. Calls follow the shape of the dose curve; as a rule, active = well fitted curve in the direction sought with a large enough effect; inconclusive = small, poorly fitted or top-dose-only effect, or another doubt; inactive = no such curve, though single readings can be large; an effect the other way counts as inactive or inconclusive. Potency is read from the fitted curve at half-maximal effect.

SMILES | KB-3-1 cytotox | HT1080 IDH1KD tx | SW480 rerep | MCF10A rereplic | HT1080NT lethal | KB-V1 MDR tox
C=C1C(=O)C=C2CN(C(=O)c3ccccc3)[C@@](Cc3ccc(F)cc3)(C(=O)OC)[C@@H]12 | 5.2µM* | 5.8µM* | 1.3µM* | 3.7µM* | 12µM* | 4.6µM*
CC(=O)Nc1ccc(S(=O)(=O)Nc2c(C)nn(-c3ccccc3)c2C)cc1 | i | 6%[9.24 µM] | -3% | -6% | -25% | i
CCCCNC(=O)C(C#N)c1nc2ccccc2nc1N1CCN(Cc2ccc3c(c2)OCO3)CC1 (centres undefined) | i | 10% | 1% | ? | 8% | i
COc1ccccc1CNC(=O)c1ccc(-c2nc(CN3CCc4ccccc43)c(C)o2)cc1 | ? | / | / | / | / | 10µM*
CC(=O)c1cc(-c2ccccc2)n(CC(=O)Nc2ccc(C)c(C)c2)c1C | i | -30% | 4% | 23µM* | ? | i
O=C(C1CCN(S(=O)(=O)c2cccnc2)CC1)N1CCN(c2cccc(Cl)c2)CC1 | ? | -3% | -8% | 1% | -2% | 6.5µM*
Cc1ccc(P(=O)(c2ccc(C)cc2)[C@@H](NC(c2ccccc2)c2ccccc2)c2ccccc2)cc1 | ? | 16µM* | / | / | 15µM* | 21µM*
COc1ccc(OC)c(NC(=O)CSc2nnc(-c3cccnc3)s2)c1 | i | 18µM* | 11% | 14% | 18µM* | i
CC(=O)N(c1ccccc1C)C1CCCC1 | i | 8% | -14% | 14% | 13% | i
CNC(=O)CC1C(=O)N(c2ccc(OC)cc2)C(=S)N1NC(=O)c1cccc(F)c1 (centres undefined) | i | ? | 2.3µM* | ? | 22% | i
Cn1c(N2CCOCC2)c(/C=N/O)c2ccccc21 | i | 8% | -3% | -5% | -9% | i
CCn1c(=O)c2cc(C(=O)N3CCN(C)CC3)sc2c2ccccc21 | i | -6% | -3% | 2% | -27% | i
COc1ccc(NC(=O)c2cc(SC)ccc2Cl)cc1 | i | -25% | 5% | 23% | -11% | 15µM*
CCOc1cc(S(=O)(=O)NCCCN2CCOCC2)c(C)cc1C | i | 7% | -7% | 12% | 4% | ?
CNC(=O)CSc1nc2cc(S(=O)(=O)Nc3ccccc3OC)ccc2o1 | i | -9% | 0% | ? | 2% | i
CN(Cc1ccccc1)S(=O)(=O)c1ccc(Cl)c(C(=O)N2CCC(C(N)=O)CC2)c1 | i | 2% | -1% | ? | -1% | i
CCOC(=O)N1CCN(c2c(NCc3cccs3)c(=O)c2=O)CC1 | 6.5µM* | ? | ? | 18µM* | ? | i
Cc1ccsc1C(=O)NCC(c1cccs1)N1CCOCC1 (centres undefined) | i | ? | / | / | 18µM* | ?
CNC(=O)CC1C(=O)N(Cc2ccccc2)C(=S)N1NC(=O)c1cccc(F)c1 (centres undefined) | i | -2% | -9% | -7% | -1% | 21µM*
CCCc1c(C(=O)N/N=C(\C)c2ccc(O)cc2)nnn1-c1nonc1N | i | 2% | -4% | ? | 5% | ?
CCCCOC(=O)c1ccc(NC(=O)C(=O)CC(=O)c2ccc(OC)cc2)cc1 | ? | -21% | 0% | 15µM* | -5% | ?
CCc1nnc(NC(=O)c2cnccn2)s1 | i | 5% | 0% | 18µM* | 11% | i
CC1CCCC/C1=N\NC(=S)Nc1ccccc1 (centres undefined) | i | 1% | 2% | -6% | 19% | ?
CC1CN(c2ccc([N+](=O)[O-])cc2C#N)CC(C)O1 (centres undefined) | i | 11% | 13% | 0% | 10% | ?
CCOC(=O)C1CCN(c2ncnc3c2c(-c2ccccc2)cn3-c2ccccc2)CC1 | i | -22% | ? | ? | -10% | i
CNc1ccc(Br)cc(C(=O)/C=C/c2ccc(OC)cc2OC)c1=O | i | -17% | 0% | ? | -7% | ?
